In PubChem BioAssay (Tox21):
Values without a mark were called inactive. Inconclusive results are not listed. Entries that show only a call come without a potency. Activity calls are given as the source filed them. Unless noted, the call rests on the fitted dose curve.

How the values were obtained:
[1] = Nuclear factor erythroid 2-related factor 2/antioxidant responsive element (Nrf2/ARE) small molecule agonists: qHTS cell viability counter screen in human keratinocytes (AID 1919968; active means well fitted curve in the direction sought with a large enough effect in the repeat runs; an effect the other way counts as inactive or inconclusive; further: nearly all actives have a fitted effect of over 55% in size; further: potency means the concentration at half of the fitted maximal effect)
How it was run: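 Fluorescence read-out from CellTiter-Fluor after 1 h at 37 C. Wells held HaCaT-derived ARE-luciferase reporter cells (1,500/well) treated 23 h with DMSO-dissolved compounds. Run in the same wells as the luciferase agonist read.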

[2] = Nuclear factor erythroid 2-related factor 2/antioxidant responsive element (Nrf2/ARE) small molecule agonists: luciferase reporter gene qHTS assay in human keratinocytes (AID 1919969); further: nearly all actives have a fitted effect of over 35% in size; further: potency means the concentration at half of the fitted maximal effect
[3] = target: KiSS-1 receptor (Homo sapiens) (UniProt Q969F8); assay: Human kisspeptin (KISS1R) small molecule agonists, calcium flux assay in KISS1R-HEK293 cells (AID 1920064; active means well fitted curve in the direction sought with a large enough effect in the repeat runs; an effect the other way counts as inactive or inconclusive)
KiSS-1 receptor (Homo sapiens), sequence (Q969F8 whole entry, looked up): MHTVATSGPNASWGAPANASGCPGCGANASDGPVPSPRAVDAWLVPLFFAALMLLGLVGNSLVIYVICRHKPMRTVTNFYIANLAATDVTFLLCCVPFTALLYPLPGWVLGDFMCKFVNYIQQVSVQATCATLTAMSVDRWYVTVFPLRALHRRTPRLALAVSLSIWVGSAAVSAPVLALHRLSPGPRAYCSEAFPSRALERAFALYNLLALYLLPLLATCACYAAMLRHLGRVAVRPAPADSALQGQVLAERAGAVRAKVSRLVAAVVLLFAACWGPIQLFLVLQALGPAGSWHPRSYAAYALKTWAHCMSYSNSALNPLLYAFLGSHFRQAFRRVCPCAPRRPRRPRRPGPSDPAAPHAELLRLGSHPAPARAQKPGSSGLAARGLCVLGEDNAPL
How it was run: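 Calcium flux read-out: kinetic fluorescence at Ex/Em=480/540, 1 s intervals over 3 min, after pin-tool compound addition to dye-loaded KISS1R-HEK293 cells. Fifteen concentrations, triplicates.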

[4] = G protein-coupled receptor (GPCR) small molecule agonists, calcium flux assay: HEK293 wild type cell line counter screen (AID 1920065)
How it was run: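 Agonist mode; 18 h seeding at 37 C, 1 h dye load at 37 C; compounds pinned from DMSO, ATP as positive control; kinetic fluorescence 480/540 nm, 3 min, 1 s reads; 15 concentrations, triplicate.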

[5] = p53 small molecule agonists, cell-based qHTS assay with human liver microsomes (AID 1963577); further: potency means the concentration at half of the fitted maximal effect;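 on activation: p53 response element beta-lactamase reporter cells with liver microsomes plus NADPH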
How it was run: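 Steps: plate p53RE-bla cells, incubate 5 h at 37 C; add compound in DMSO; add microsomes (0.5 mg/mL final) and NADPH (0.5 mg/mL final); incubate 16 h at 37 C; add LiveBLAzer, 2 h RT; read fluorescence.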

[6] = p53 small molecule agonists, cell-based qHTS assay with rat liver microsomes (AID 1963578)
How it was run: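 Metabolic activation is supplied by rat liver microsomes with NADPH (each 0.5 mg/mL final). p53RE-bla cells incubate with compound 16 h at 37 C; reporter activity is measured by LiveBLAzer fluorescence.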

[7] = p53 small molecule agonists, cell-based qHTS assay with human liver microsomes: qHTS cell viability counter screen (AID 1963579); further: nearly all actives have a fitted effect of over 45% in size
How it was run: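 After the 460/530 nm beta-lactamase read, CellTiter-Glo was added to the same wells and luminescence measured after 30 min at room temperature, giving viability of p53RE-bla cells treated 16 h with compounds plus microsomes and NADPH.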

[8] = p53 small molecule agonists, cell-based qHTS assay with rat liver microsomes: qHTS cell viability counter screen (AID 1963580); further: nearly all actives have a fitted effect of over 45% in size; further: potency means the concentration at half of the fitted maximal effect
How it was run: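 Luminescent ATP readout (CellTiter-Glo, 30 min at room temperature) reports viability of p53RE-bla HCT-116 cells after 16 h at 37 C with test compounds under metabolic activation by rat liver microsomes and NADPH at 0.5 mg/mL final each.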

[9] = p53 small molecule agonists, cell-based qHTS assay: qHTS cell viability counter screen (AID 1963581); further: nearly all actives have a fitted effect of over 45% in size; further: potency means the concentration at half of the fitted maximal effect
How it was run: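 Cytotoxicity read-out: ATP-based luminescence (CellTiter-Glo, 30 min RT) measured in the same wells as the p53 reporter assay, HCT-116 p53RE-bla cells, 16 h compound exposure at 37 C.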

[10] = p53 small molecule agonists, cell-based qHTS assay (AID 1963582; active means well fitted activation curve with a large enough effect in the signal ratio in the repeat runs, not every such curve was filed as active; the % refers to the signal ratio)
How it was run: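 Fluorescence intensity read-out of a beta-lactamase reporter under a p53 response element. Cells were exposed to DMSO-dissolved compounds for 16 h at 37 C, then developed with FRET substrate for 2 h at RT.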

[11] = target: 5-hydroxytryptamine receptor 2A (Homo sapiens) (UniProt P28223); assay: 5-hydroxytryptamine receptor 2A (HTR2A) small molecule antagonists, cell-based qHTS assay (AID 1963586); further: nearly all actives have a fitted effect of over 45% in size; further: potency means the concentration at half of the fitted maximal effect
5-hydroxytryptamine receptor 2A (Homo sapiens), sequence (P28223 whole entry, looked up): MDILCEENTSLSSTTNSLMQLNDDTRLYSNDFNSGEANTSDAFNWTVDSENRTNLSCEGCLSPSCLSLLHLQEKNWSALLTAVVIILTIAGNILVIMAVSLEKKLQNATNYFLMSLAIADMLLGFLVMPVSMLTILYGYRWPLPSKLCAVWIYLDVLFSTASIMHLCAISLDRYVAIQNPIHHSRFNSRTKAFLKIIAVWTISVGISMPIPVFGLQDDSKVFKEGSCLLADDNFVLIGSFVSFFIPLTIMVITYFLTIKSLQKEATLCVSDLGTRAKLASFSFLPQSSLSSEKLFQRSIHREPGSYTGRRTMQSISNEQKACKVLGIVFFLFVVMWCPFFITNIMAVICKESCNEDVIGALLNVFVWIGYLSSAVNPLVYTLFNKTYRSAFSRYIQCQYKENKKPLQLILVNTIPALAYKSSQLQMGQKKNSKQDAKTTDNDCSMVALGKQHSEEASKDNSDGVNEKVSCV
How it was run: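 CHO cells stably expressing human HTR2A were plated for 18 h at 37 C, then loaded with calcium dye for 1 h. Compounds were preincubated 5 min at room temperature before DOI (4 nM solution) was added. Kinetic fluorescence was read for 3 min.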

[12] = target: 5-hydroxytryptamine receptor 2A (Homo sapiens) (UniProt P28223); assay: 5-hydroxytryptamine receptor 2A (HTR2A) small molecule agonists, cell-based qHTS assay (AID 1963587); further: nearly all actives have a fitted effect of over 30% in size
How it was run: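 HTR2A-CHO cells, plated 18 h at 37 C/5% CO2, dye-loaded 1 h at 37 C; compounds in DMSO added by pin tool (agonist mode). Intracellular calcium flux read as kinetic fluorescence on FDSS over 2 min at 1 s intervals.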

[13] = target: Muscarinic acetylcholine receptor M1 (Homo sapiens) (UniProt P11229); assay: Cholinergic receptor muscarinic 1 (CHRM1) small molecule agonists, cell-based qHTS assay (AID 1963589); further: nearly all actives have a fitted effect of over 35% in size
Muscarinic acetylcholine receptor M1 (Homo sapiens), sequence (P11229 whole entry, looked up): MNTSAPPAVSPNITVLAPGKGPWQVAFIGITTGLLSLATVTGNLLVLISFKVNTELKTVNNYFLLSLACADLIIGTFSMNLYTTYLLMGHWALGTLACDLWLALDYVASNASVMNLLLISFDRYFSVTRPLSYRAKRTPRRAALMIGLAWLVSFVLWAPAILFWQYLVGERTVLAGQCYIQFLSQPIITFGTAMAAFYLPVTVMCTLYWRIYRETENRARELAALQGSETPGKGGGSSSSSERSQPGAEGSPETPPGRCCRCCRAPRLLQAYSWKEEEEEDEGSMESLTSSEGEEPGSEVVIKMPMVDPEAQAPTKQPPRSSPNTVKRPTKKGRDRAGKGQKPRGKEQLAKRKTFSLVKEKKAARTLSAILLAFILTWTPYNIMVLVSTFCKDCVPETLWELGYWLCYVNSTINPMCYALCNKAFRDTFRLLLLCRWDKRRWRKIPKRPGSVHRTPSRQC
How it was run: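 Calcium flux read-out: kinetic fluorescence at 1 sec intervals after pin-tool compound addition to dye-loaded CHRM1-CHO cells (human M1). Agonist mode; 15 concentrations tested in triplicate independent runs.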

[14] = cAMP Responsive Elements (CRE) small molecule agonists, cell-based qHTS assay (AID 1963590)
How it was run: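 Beta-lactamase reporter readout: LiveBLAzer B/G FRET substrate, 2 h at room temperature, added after 3 h compound treatment of CRE-bla HEK 293T cells at 37 C/5% CO2.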

[15] = cAMP Responsive Elements (CRE) small molecule antagonists, cell-based qHTS assay (AID 1963591; active means well fitted inhibition curve with a large enough effect in the signal ratio in the repeat runs, not every such curve was filed as active; the % refers to the signal ratio)
How it was run: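 HEK293T CRE-bla; 18 h preincubation; compound pin-transfer; NKH477 0.25 uM final, 3 h, 37 C; LiveBLAzer FRET substrate 2 h RT.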

[16] = target: Beta-2 adrenergic receptor (Homo sapiens) (UniProt P07550); assay: Adrenergic beta2 receptor (ADRB2) small molecule antagonists, cell-based qHTS assay (AID 1963592); further: series mostly up to about 92 µM; nearly all actives have a fitted effect of over 50% in size
Beta-2 adrenergic receptor (Homo sapiens), sequence (P07550 whole entry, looked up): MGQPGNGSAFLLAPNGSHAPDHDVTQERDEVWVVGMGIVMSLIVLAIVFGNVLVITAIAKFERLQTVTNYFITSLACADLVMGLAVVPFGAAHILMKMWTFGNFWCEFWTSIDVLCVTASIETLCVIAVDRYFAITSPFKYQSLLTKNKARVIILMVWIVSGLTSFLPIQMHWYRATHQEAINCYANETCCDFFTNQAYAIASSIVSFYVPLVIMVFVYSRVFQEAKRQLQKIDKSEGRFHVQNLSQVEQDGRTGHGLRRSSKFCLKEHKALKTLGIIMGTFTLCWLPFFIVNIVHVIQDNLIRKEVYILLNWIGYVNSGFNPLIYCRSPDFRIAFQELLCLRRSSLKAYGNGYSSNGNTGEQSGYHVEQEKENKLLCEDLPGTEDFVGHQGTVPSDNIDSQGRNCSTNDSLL
How it was run: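 Assay format: CHO-ADRB2 cells, 18-20hr seeding at 37C/5% CO2, then compound plus 1nM isoproterenol agonist mix for 0.5hr RT. Homogeneous time-resolved fluorescence cAMP detection after 1hr, expressed as 665/615 nm ratio.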

[17] = target: D(2) dopamine receptor (Homo sapiens) (UniProt P14416); assay: Dopamine D2 receptor (DRD2) small molecule agonists, cell-based qHTS assay (AID 1963594); further: nearly all actives have a fitted effect of over 35% in size
D(2) dopamine receptor (Homo sapiens), sequence (P14416 whole entry, looked up): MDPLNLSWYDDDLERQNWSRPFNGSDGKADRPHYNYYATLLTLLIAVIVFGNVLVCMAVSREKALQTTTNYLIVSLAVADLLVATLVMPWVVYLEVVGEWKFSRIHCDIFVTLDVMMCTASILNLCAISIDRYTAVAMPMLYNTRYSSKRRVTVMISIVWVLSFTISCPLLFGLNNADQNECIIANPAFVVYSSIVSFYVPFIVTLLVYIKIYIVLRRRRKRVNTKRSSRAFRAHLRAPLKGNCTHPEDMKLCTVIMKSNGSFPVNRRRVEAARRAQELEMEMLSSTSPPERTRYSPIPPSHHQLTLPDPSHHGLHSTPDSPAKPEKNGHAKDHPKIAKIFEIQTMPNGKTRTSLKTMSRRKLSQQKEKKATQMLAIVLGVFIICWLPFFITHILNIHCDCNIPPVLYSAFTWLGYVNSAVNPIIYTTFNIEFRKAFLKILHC
How it was run: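 HEK293 cells stably expressing DRD2 were cultured 24 h at 37 C, then given Ro20-1724 (0.1 mM final) and compounds for 10 min at room temperature. NKH477 (200nM) was then added for 30 min. cAMP was read by HTRF.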

[18] = target: D(2) dopamine receptor (Homo sapiens) (UniProt P14416); assay: Dopamine D2 receptor (DRD2) small molecule antagonists, cell-based qHTS assay (AID 1963595; active means well fitted inhibition curve with a large enough effect in the signal ratio in the repeat runs, with a control signal flat; the % refers to the signal ratio; further: potency means the concentration at half of the fitted maximal effect)
How it was run: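 DRD2-HEK293; 0.1 mM Ro20-1724; cpd 10 min RT; NKH477 200 nM + quinpirole 12 nM, 30 min RT; HTRF cAMP (cAMP-d2/anti-cAMP cryptate), 665/620 nm ratio after 1 h.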

[19] = target: Gonadotropin-releasing hormone receptor (Homo sapiens) (UniProt P30968); assay: Human gonadotropin-releasing hormone receptor (GnRHR) small molecule agonists, calcium flux assay in GnRHR-HEK293 cells (AID 1920063); further: nearly all actives have a fitted effect of over 35% in size
Gonadotropin-releasing hormone receptor (Homo sapiens), sequence (P30968 whole entry, looked up): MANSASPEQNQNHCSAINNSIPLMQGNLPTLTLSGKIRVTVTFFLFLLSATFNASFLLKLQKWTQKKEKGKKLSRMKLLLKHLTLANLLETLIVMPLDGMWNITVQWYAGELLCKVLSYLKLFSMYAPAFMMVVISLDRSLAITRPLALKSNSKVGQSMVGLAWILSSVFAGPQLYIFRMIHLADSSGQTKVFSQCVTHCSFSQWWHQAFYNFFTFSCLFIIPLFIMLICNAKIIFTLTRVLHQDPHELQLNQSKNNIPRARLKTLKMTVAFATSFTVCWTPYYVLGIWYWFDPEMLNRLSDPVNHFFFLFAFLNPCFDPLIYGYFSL
How it was run: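 Calcium-dye fluorescence, Ex/Em=480/540, recorded every 1 sec over 3 min after compound addition to GnRHR-HEK293 cells. Cells had been seeded 18 hours earlier and dye-loaded for 1 hour at 37 C. Fifteen concentrations, triplicates.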

[20] = target: Muscarinic acetylcholine receptor M1 (Homo sapiens) (UniProt P11229); assay: Cholinergic receptor muscarinic 1 (CHRM1) small molecule antagonists, cell-based qHTS assay (AID 1963588); further: nearly all actives have a fitted effect of over 40% in size; further: potency means the concentration at half of the fitted maximal effect
How it was run: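 Compounds were tested at 15 concentrations in three independent runs. Dye-loaded CHRM1-CHO cells were exposed 5 min at room temperature before stimulation by acetylcholine added at 50nM. Intracellular calcium was read kinetically on FDSS for 3 min.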

Row | SMILES | Potency [1] | Potency [2] | Potency [3] | Potency [4] | Potency [5] | Potency [6] | Potency [7] | Potency [8] | Potency [9] | Potency [10] | Potency [11] | Potency [12] | Potency [13] | Potency [14] | Potency [15] | Potency [16] | Potency [17] | Potency [18] | Potency [19] | Potency [20]
1 | O=NN1CCN(N=O)CC1 | inactive | inactive | inactive | inactive | inactive | inactive | inactive | inactive | inactive | inactive | inactive | inactive | inactive | inactive | inactive | inactive | inactive | inactive | – | –
2 | CCCCCCCCCCCCCC[P+](CCCCCC)(CCCCCC)CCCCCC (tested in a mixture with another compound) | 6.86 µM (active) | inactive | – | inactive | inactive | inactive | – | 16.2 µM (active) | 14.5 µM (active) | – | inactive | inactive | inactive | – | – | inactive | inactive | 54.5 µM (active) | inactive | inactive
3 | C[C@]12CC[C@H]3[C@@H](CCC4=CC(=O)CC[C@@]43C)[C@@H]1CC[C@@H]2O | inactive | inactive | – | inactive | – | – | inactive | inactive | inactive | – | – | – | – | – | – | inactive | inactive | inactive | inactive | –
4 | CCOP(=O)(OCC)Oc1cc(C)nc(C(C)C)n1 | inactive | inactive | – | inactive | – | – | inactive | inactive | inactive | inactive | inactive | inactive | inactive | inactive | – | inactive | inactive | inactive | inactive | inactive
5 | C=CC(=O)OCCN(C)C | inactive | inactive | – | inactive | inactive | inactive | – | inactive | inactive | inactive | – | inactive | inactive | inactive | inactive | – | – | inactive | inactive | inactive
6 | CCOP(=S)(OCC)Oc1cc(-c2ccccc2)on1 | inactive | inactive | – | inactive | – | – | inactive | inactive | inactive | inactive | inactive | inactive | inactive | – | – | – | inactive | inactive | inactive | inactive
7 | Cc1c([N+](=O)[O-])c(C)c([N+](=O)[O-])c(C(C)(C)C)c1[N+](=O)[O-] | inactive | inactive | – | inactive | inactive | – | inactive | inactive | inactive | – | inactive | inactive | inactive | – | – | inactive | inactive | inactive | inactive | inactive
8 | CSc1ccc(C(=O)C(C)(C)N2CCOCC2)cc1 | inactive | inactive | – | inactive | inactive | – | inactive | – | inactive | inactive | inactive | inactive | – | inactive | – | inactive | inactive | inactive | inactive | inactive
9 | O=C(Cc1ccccc1)OCCc1ccccc1 | inactive | inactive | – | inactive | inactive | – | inactive | inactive | inactive | inactive | – | inactive | inactive | inactive | inactive | – | inactive | inactive | inactive | –
10 | CCC(=O)C(CCN(C)C)(c1ccccc1)c1ccccc1 | inactive | inactive | inactive | inactive | inactive | inactive | inactive | inactive | inactive | inactive | 16.3 µM (active) | inactive | inactive | – | – | – | inactive | inactive | – | 11.6 µM (active)
11 | Nc1ccc(Sc2ccc(N)cc2)cc1 | inactive | 68.6 µM (active) | – | inactive | – | – | – | inactive | inactive | – | inactive | – | inactive | inactive | inactive | inactive | – | inactive | inactive | inactive
12 | COP(=O)(OC)O/C(C)=C/C(=O)N(C)C | inactive | inactive | – | inactive | – | – | inactive | inactive | inactive | inactive | inactive | inactive | inactive | inactive | inactive | inactive | inactive | inactive | inactive | inactive
13 | O=C(CCCCl)c1ccc(F)cc1 | inactive | inactive | – | inactive | – | inactive | inactive | inactive | inactive | inactive | inactive | inactive | inactive | inactive | inactive | inactive | inactive | inactive | inactive | inactive
14 | N#CCCSCCC#N | inactive | inactive | – | – | inactive | inactive | inactive | inactive | inactive | inactive | inactive | inactive | inactive | inactive | – | inactive | – | inactive | inactive | inactive
15 | CNP(=O)(OC)Oc1ccc(C(C)(C)C)cc1Cl (configuration not stated) | inactive | 48.6 µM (active) | – | inactive | 3.24 µM (active) | – | inactive | inactive | inactive | inactive | inactive | inactive | – | inactive | – | inactive | inactive | inactive | inactive | inactive
16 | CC[C@@H](CO)NC(=O)[C@@H]1C=C2c3cccc4[nH]cc(c34)C[C@H]2N(C)C1 | inactive | inactive | – | inactive | inactive | – | inactive | inactive | inactive | inactive | – | – | – | – | inactive | – | – | – | inactive | –
17 | CCN(CC)c1c([N+](=O)[O-])cc(C(F)(F)F)c(N)c1[N+](=O)[O-] | inactive | inactive | – | inactive | inactive | inactive | – | inactive | inactive | inactive | – | inactive | inactive | – | – | – | inactive | inactive | inactive | –
